Among the data in the supplement of paper PMC10681739 are ETS1 binding intensity and RUNX1 binding intensity values, retold here.

For one assay, the target named is T1, ETS1 (UniProt P14921).
T1 sequence: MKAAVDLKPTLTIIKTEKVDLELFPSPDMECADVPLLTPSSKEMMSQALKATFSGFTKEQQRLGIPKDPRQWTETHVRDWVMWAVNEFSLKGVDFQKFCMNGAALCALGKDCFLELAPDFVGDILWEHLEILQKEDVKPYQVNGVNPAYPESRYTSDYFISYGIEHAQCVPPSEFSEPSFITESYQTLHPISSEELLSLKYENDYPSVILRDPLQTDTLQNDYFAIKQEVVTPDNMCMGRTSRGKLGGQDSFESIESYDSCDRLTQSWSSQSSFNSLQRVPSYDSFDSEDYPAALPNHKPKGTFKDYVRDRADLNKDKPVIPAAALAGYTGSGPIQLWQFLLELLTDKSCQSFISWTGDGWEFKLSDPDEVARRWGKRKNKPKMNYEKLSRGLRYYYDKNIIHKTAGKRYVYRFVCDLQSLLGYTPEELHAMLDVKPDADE
Kind of assay: ETS1 binding intensity (PBM fluorescence), ETS1 alone (arbitrary fluorescence units); higher = stronger binding. The conditions noted are these: ETS1 concentration 1 nM; RUNX1 concentration 0 nM.

Assay [1] concerns the target RUNX1 (UniProt Q01196). In words: RUNX1 binding intensity (PBM fluorescence), RUNX1 alone (arbitrary fluorescence units); higher = stronger binding. The settings on record: RUNX1 concentration 2 nM; ETS1 concentration 0 nM. As for the experimental part:
(§1)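 Cooperative gcPBM on 36-bp genomic probes with neighbouring ETS1 and RUNX1 sites. Recombinant human RUNX1 (2 nM) was incubated alone or with ETS1 (25 nM) and detected with anti-RUNX1 antibody plus Alexa488 secondary. Values are medians over 4 replicate spots; the RUNX1+ETS1 data were normalised to the RUNX1-only data. The probes sit in constant array flanks that are not printed.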

For assay [2], the target named is RUNX1 (UniProt Q01196). Kind of assay: RUNX1 binding intensity (PBM fluorescence) in presence of ETS1, normalised to RUNX1-only experiment (arbitrary fluorescence units); higher = stronger binding. The conditions noted are these: RUNX1 concentration 2 nM; ETS1 concentration 25 nM. As for the experimental part: as §1
RUNX1, sequence (Q01196 whole entry): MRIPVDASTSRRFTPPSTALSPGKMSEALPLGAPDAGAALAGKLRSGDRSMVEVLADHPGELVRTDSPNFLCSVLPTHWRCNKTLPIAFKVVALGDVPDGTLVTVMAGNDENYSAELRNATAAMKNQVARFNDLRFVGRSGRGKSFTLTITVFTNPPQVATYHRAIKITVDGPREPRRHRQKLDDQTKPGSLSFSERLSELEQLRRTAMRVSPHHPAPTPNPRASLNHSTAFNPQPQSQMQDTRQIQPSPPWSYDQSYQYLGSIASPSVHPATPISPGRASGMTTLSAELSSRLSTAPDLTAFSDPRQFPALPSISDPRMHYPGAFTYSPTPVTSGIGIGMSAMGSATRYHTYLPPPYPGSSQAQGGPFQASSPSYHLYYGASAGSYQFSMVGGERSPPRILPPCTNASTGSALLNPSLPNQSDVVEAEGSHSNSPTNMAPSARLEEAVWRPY
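Throughout, for RUNX1 binding intensity (PBM fluorescence) in presence of ETS1, normalised to RUNX1-only experiment: Full-length recombinant human ETS1 or RUNX1 bound to double-stranded 36-bp genomic probes on microarrays, detected by protein-specific primary antibody and Alexa488 secondary, spot fluorescence as median of four replicate spots.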
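Throughout, for RUNX1 binding intensity (PBM fluorescence), RUNX1 alone: Full-length recombinant human RUNX1 bound to double-stranded 36-bp genomic probes on a high-density microarray, scored as Alexa488 fluorescence per spot via anti-RUNX1 antibody, median of four replicate spots.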

The sequence CAGCGGAAGAAAGACCTGCCACCTCCACCACAAAGA registered an ETS1 binding intensity with ETS1 of 440. Also, the RUNX1 binding intensity in the assay with RUNX1 [1] is 1000; with RUNX1 [2] it was 925.
The matching figures for CTGAAACAGGAAGCTGAGGGTGCGGTTGGGGGAGGA: 2210, 811 and 1520.
The matching figures for CTCATTGACAGGAAGTCTAACCACAGGCTTAGGCCC: 3730, 1400 and 6750.
For GCAGAAACAGGAAGAGACAGGGCTGACCGCAGCAGG the same measures were 1290, 1230 and 2340.
In turn, TTCATTTCTACCTTCCTGTGGTCTTTTTGCCTCCGA returned an ETS1 binding intensity with ETS1 of 512. For the same sequence, the RUNX1 binding intensity with RUNX1 [1] is 1860; with RUNX1 [2], 2320.
Regarding AGACAGGAGTTCAGGAAGCTGCGGTCTAGATTATGT, the ETS1 binding intensity in the assay with ETS1 was found to be 754. The RUNX1 binding intensity in the assay with RUNX1 [1] amounted to 1210; with RUNX1 [2], 1710.
For GATCTGTGCTCAGGATGTGGTGAGAGAATAAGGAAG the same measures were 1210, 753 and 1050.
ACAAGAGGAAGTGAGTCTACCCATGATGCGGTCACA came in with an ETS1 binding intensity with ETS1 of 707. In addition, the RUNX1 binding intensity with RUNX1 [1] was found to be 891; in the assay with RUNX1 [2], 1440.
As for CCAGGCGGAAGCGGCCGGGAGTAGCGCTGCGGTTGG, the ETS1 binding intensity in the assay with ETS1 turned out to be 631. Also, the RUNX1 binding intensity was determined as 817 in the assay with RUNX1 [1] and 1610 with RUNX1 [2].
The matching figures for TCCCACTGCGACGGAAGCACAGCGGTTAAGATTGCA: 821, 792 and 910.
For TTGCCATTCCAGGAAATGAGCTTACCACATTGACTG the same measures were 1980, 798 and 1070.
The sequence CTTTGCAGGAAGCTGGGGTTCACCCACAGCCTTGTT registered an ETS1 binding intensity in the assay with ETS1 of 749. In addition, the figures for the RUNX1 binding intensity in the assay with RUNX1 [1] and in the assay with RUNX1 [2] were 729 and 878, respectively.
The matching figures for GTTGGGAGGCGCACATCCGGCGGTTACCCGGTGCTT: 2360, 785 and 1560.
CCGATTTCCCCGGACGTGGTGAGACCGCGCTTCGTC displayed an ETS1 binding intensity in the assay with ETS1 of 591. In addition, the RUNX1 binding intensity in the assay with RUNX1 [1] turned out to be 835; in the assay with RUNX1 [2] it was 1280.
ACCGGGTGCTGAGGAGGAAGTGGTTGCTATAACCCC displayed an ETS1 binding intensity with ETS1 of 2350. For the same sequence, the values for the RUNX1 binding intensity in the assay with RUNX1 [1] and with RUNX1 [2] were 741 and 1120, respectively.
The matching figures for CCTGCGGATCACGGAAGTGGCTGCGGTCGGCGCCAT: 2160, 1360 and 4890.
In turn, AGGCTTCCTGTTTTATCTCGTGTGTGTGGTGCACCA registered an ETS1 binding intensity with ETS1 of 547. Besides, the RUNX1 binding intensity with RUNX1 [1] amounted to 970; with RUNX1 [2] it was 2120.
As to GCACCCTTCCTGCTTCCCACAGTGTGGTATAAGAGG, the ETS1 binding intensity with ETS1 was determined as 412. The RUNX1 binding intensity with RUNX1 [1] came to 965; in the assay with RUNX1 [2], 1560.
The matching figures for ACCTCAAGCCCAGGATGTGGTTTGGCCACTATTGAG: 1310, 804 and 1680.
With CTGTGACACGTGCGGAAGCTGTGGTAAGTGCATCCA, the ETS1 binding intensity in the assay with ETS1 was found to be 1130. In addition, the results for the RUNX1 binding intensity with RUNX1 [1] and in the assay with RUNX1 [2] were 840 and 984, respectively.
For GCCCAGGGCGGCCGGAAGTTTGCGGGGCGGGGCGGA the same measures were 8880, 754 and 1480.
TGAGGGGCTCGCCGGGAAATGTGGTTTAGCGGCCCT: the ETS1 binding intensity with ETS1 was determined as 564. Further, the RUNX1 binding intensity with RUNX1 [1] was found to be 832; with RUNX1 [2], 2000.
